Compounds with a hit are over-represented: about 12% of the library has one in this group of screens.
VP16 counter: counter-screen for ROR gamma inhibitors: Gal4-VP16 reporter | Drosophila S2 Gal4-VP16 UAS-luciferase, luminescence, 20 h | Potency, µM (series often up to 53.6 µM), without a hit: at the highest dose activity, negative = inhibition, hits mostly inhibitors | 310,000 compounds, 3.5% hits;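 note: Gal4-VP16 expression switched on by copper sulfate through the metallothionein promoter; nearly all actives have a fitted effect of over 50% in size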
PLK1 PBD inh: blocks phosphopeptide binding to human PLK1 polo-box domain; Plk1 PBD binding of FITC phosphopeptide, fluorescence polarization; P53350; 360,000 compounds, 2.8% hits; Potency, µM, for the others: max response, negative = inhibition, usual class: inhibitors; note: series mostly up to about 57 µM; nearly all actives have a fitted effect of over 65% in size
Sfp PPTase inh: blocks B. subtilis Sfp PPTase activity; 310,000 compounds, 3.5% hits; Potency, µM, inactives show largest response in the series, negative = inhibition, usual class: inhibitors; Q9F4F7; Biochemical Sfp PPTase activity, qHTS;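 note: the enzyme is Sfp with the accession as filed and its product quenches rhodamine fluorescence; 0% = enzyme reaction without inhibitor and -100% = no enzyme wells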
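After 15 min at room temperature with compound, 15 nM Sfp received 5 uM rhodamine-CoA plus 12.5 uM BHQ-2-ybbR (50 mM Hepes pH 7.6, 10 mM MgCl2). Rate came from the fluorescence difference over 30 min, ex 525/em 598 nm.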
RORg inh: blocks mouse ROR gamma transcriptional activity. P51450. Drosophila S2 Gal4-RORgamma UAS-luciferase reporter, 20 h. Potency, µM (highest dose often 53.6 µM), inactives show at the top dose activity change, negative = inhibition, usual class: inhibitors. 310,000 compounds, 5.4% hits. AID 2551; note: nearly all actives have a fitted effect of over 60% in size
Target sequence (P51450 whole entry, looked up, the tested form may be a part): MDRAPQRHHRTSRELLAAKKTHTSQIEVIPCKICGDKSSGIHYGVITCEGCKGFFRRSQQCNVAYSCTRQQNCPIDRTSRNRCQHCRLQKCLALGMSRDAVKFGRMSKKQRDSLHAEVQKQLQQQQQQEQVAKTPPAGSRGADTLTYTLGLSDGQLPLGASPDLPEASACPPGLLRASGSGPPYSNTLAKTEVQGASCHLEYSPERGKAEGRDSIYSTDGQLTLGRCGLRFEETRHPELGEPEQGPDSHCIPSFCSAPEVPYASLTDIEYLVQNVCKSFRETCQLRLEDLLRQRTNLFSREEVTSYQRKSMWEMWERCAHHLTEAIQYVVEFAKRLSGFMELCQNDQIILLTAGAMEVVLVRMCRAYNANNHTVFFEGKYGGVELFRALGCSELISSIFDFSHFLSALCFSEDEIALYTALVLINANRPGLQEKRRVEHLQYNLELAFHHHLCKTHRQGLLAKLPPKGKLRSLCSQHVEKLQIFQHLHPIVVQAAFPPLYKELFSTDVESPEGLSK
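Luminescence from a UAS-regulated Photinus luciferase reporter in stably transfected Drosophila Schneider cells is measured; decreased signal marks ROR gamma inhibition. Fusion expression is induced by 700 uM copper sulfate for 20 hr.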
ALDH1A1 inh: blocks purified human ALDH1A1 activity. Potency, µM (highest dose often 75.3 µM), inactives show at the top dose activity, negative = inhibition, most hits filed as inhibitors. P00352. Purified ALDH1A1, NADH fluorescence, propionaldehyde substrate. 220,000 compounds, 7.3% hits. AID 1030; active = well fitted inhibition curve with a large enough effect, not every such curve was filed as active; inconclusive = small, poorly fitted or top-dose-only effect, or another doubt; inactive = no such curve, though single readings can be large or run the other way;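 note: plate controls were no enzyme wells and a reference inhibitor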
* marks the source's active call; other numbers are inactive results; ? = inconclusive; / = no result given; [ ] = remark or other dose. Unless noted, calls come from the whole dose curve; as a rule, active = well fitted curve in the direction sought with a large enough effect; inconclusive = small, poorly fitted or top-dose-only effect, or another doubt; inactive = no such curve, though single readings can be large; an effect the other way counts as inactive or inconclusive. Unless noted, % is set by controls: 0 for no effect and ±100 for the full control effect; potency is the fitted concentration of half-maximal effect.

SMILES | VP16 counter | PLK1 PBD inh | Sfp PPTase inh | RORg inh | ALDH1A1 inh
Cc1ccsc1/C=N/NC(=O)c1nnn(-c2nonc2N)c1C(C)C | 18µM* | 1% | 13% | 11µM* | /
COc1ccc(Br)c(Cn2c(C)c(C(=O)NCCC#N)sc2=O)c1 | / | -3% | / | / | /
CCNC(=O)/C(C#N)=C/c1c(N2CCN(c3ccc(OC)cc3)CC2)nc2c(C)cccn2c1=O | -3% | 24µM* | -7% | 18% | /
COC(=O)c1ccc(N/C=C\C(=O)c2ccc3c(c2)OCO3)cc1 | -6% | -7% | -9% | -10% | -5%
Cc1cccc(/C=N/NC(=O)c2cc(C3CC3)nc3ccccc23)n1 | ? | 6% | -1% | ? | /
COc1ccc(N2C=C3C(=O)C(C)(OC(=O)CCc4ccccc4)C(=O)C=C3C=C2c2ccc(C#N)cc2)cc1 (stereo not given) | 5% | -19% | -1% | -3% | 3%[13.5 µM]
C=CCOC(=O)N[C@@H](CCc1ccccc1)C(C(C)=O)C(C)=O | -8% | / | 23% | 16% | 8%
COc1ccc(S(=O)(=O)NNC(=O)c2sccc2-n2cccc2)cc1 | -16% | -9% | 5% | -14% | 2.8µM*
Cc1ccc(/C(=N/Nc2ncnc3ccccc23)C(=O)O)cc1 | 0.89µM* | -20% | -26% | 0.05µM* | /
O=C(Nc1nnc(-c2ccco2)o1)c1ccc(S(=O)(=O)N2CCCCC2)cc1 | / | 6% | / | / | /
C=CCn1c(O)c(N=NC(=S)Nc2ccc(OC)c(Cl)c2)c2ccccc21 | 4µM* | -9% | 1.8µM* | 2.8µM* | 22µM*
Cc1ccc(S(=O)(=O)N[C@H](C(=O)NCC2CCC(C(=O)O)CC2)C(C)C)cc1 (stereo not given in full) | -5% | 1% | 2% | -1% | /
Cc1cc(C)n(-c2ccc(C(=O)N3CCN(S(=O)(=O)c4ccc(Br)cc4Cl)CC3)cc2)n1 | / | -15% | / | / | /
O=c1c2cc(Cl)ccc2nc(-c2ccccc2Cl)n1O | 20µM* | -6% | 13% | ? | -2%
CC(=O)Nc1ccc(-c2csc(NNC(=O)c3ccccc3)n2)cc1 | -4% | -12% | 18µM* | 8.9µM* | -4%
O=C(N[C@@H]1CC[C@@H](CCNC(=O)C2CCOCC2)O[C@@H]1CO)c1ccncc1 | / | -11% | / | / | /
COc1ccc(/C=N/NC(=O)c2c(Br)cnn2C)c2ccccc12 | 2.8µM* | -1% | -10% | 20µM* | /
CC1=NN(C(=O)c2ccccc2F)C(O)(c2ccc(Cl)cc2)C1 (stereo not given) | 6.3µM* | -8% | 14% | 5.6µM* | /
Cn1c(=O)oc2cc(S(=O)(=O)Nc3ccccc3)ccc21 | -6% | 21µM* | 4% | -22% | -2%
Cc1ccc(N2CC(C(=O)N3CCN(c4ccccn4)CC3)CC2=O)cc1 (stereo not given) | / | -7% | / | / | /
O=C1/C(=C/c2ccco2)SC(=S)N1CCC(=O)N1CCCCC1CCO (stereo not given) | -18% | ? | 50µM* | -34% | /
COC(=O)[C@]12CCCCC=C1N(Cc1cccc3ccccc13)C(=O)[C@H](CC(=O)NCCC(C)C)C2 | / | -11% | / | / | /
N=C1S/C(=C\c2ccco2)C(=O)N1c1ccc2c(c1)OCO2 | ? | -26% | ? | 19% | ?
COc1ccc(O)c(C(=O)CC(=O)c2ccccc2C)c1 | 0.71µM* | -19% | 12% | 20% | 1%
Cc1ccc2[nH]c(C(=O)O)c(-c3ccccc3)c2c1 | 12% | ? | 1% | 14% | ?
SMILES | VP16 counter | PLK1 PBD inh | Sfp PPTase inh | RORg inh | ALDH1A1 inh
COc1ccc(N=CC2=C(O)c3ccccc3C2=O)cc1 | ? | -6% | 13% | 3.2µM* | 2%
COc1ccccc1NS(=O)(=O)c1ccc2oc(=S)[nH]c2c1 | -2% | ? | 4% | -2% | /
O=C(NCc1ccccc1)c1cc(C2CCCN(S(=O)(=O)c3cccs3)C2)on1 (stereo not given) | / | 4% | / | / | /
O=C(Nc1ccc(F)c(Cl)c1)c1cc(C2CCCCN2C(=O)c2ccc3c(c2)CCO3)on1 (stereo not given) | / | -3% | / | / | /
OC(c1ccc(F)cc1)c1nc(-c2cccs2)cs1 (stereo not given) | / | 4% | / | / | /
Cc1nnc(NC(=O)c2ccc(S(=O)(=O)N3CCc4ccccc4C3)cc2)o1 | 5µM* | -15% | 16% | 1.3µM* | -2%
CCN(CC1CCCO1)C(=O)CCc1nnc(CCc2ccccc2)o1 (stereo not given) | / | -2% | / | / | /
Cc1ccc(OCC(=O)Nc2c(C)ccc3nsnc23)cc1 | -7% | -9% | 6% | 4% | /
COCC(=O)Nc1ccc(S(=O)(=O)NCC2CCCO2)cc1 (stereo not given) | -9% | -4% | 11% | 17%[1.91 µM] | /
Cn1c(SCC(=O)c2ccc3c(c2)OCCO3)nnc1C1CC1 | 0% | ? | 71µM* | 16% | 20µM*
COc1ccc(C(CNC(=O)c2ccc(S(=O)(=O)N3CCOCC3)cc2)N2CCCCC2)cc1 (stereo not given) | -12% | -4% | 4% | ? | ?
O=C1/C(=C/c2ccccc2)NC(=S)N1C(c1ccccc1)c1ccccc1 | -7% | -2% | 6% | ? | 6%
C=CCn1c(-c2ccncc2)n[nH]c1=S | -18% | -7% | -23% | 10µM* | -1%
CCN1C(=O)/C(=C/c2cnn(C)c2C)SC1=S | 8% | / | 16% | -6% | ?
C=CCNC(=S)Nc1cccc(NC(=S)NCC=C)c1 | ? | -2% | 5% | 7.9µM* | 3%
Cc1onc(-c2c(Cl)cccc2Cl)c1NC(=O)NNc1ccccc1 | 3% | -4% | 2% | 11% | 5%
CC(/C=C/c1ccco1)=N\NC(=O)c1cccnc1 | 2% | -5% | 56µM* | 12% | 7.9µM*
COc1cccc(CN2CCC2(C)C(=O)Nc2cccc3cccnc23)c1OC (stereo not given) | / | -3% | / | / | /
COCCN(C(=O)COC(=O)c1cc2c(s1)CCC2)c1c(N)n(Cc2ccccc2)c(=O)[nH]c1=O | / | 9.5µM* | / | / | /
COc1ccc2[nH]cc(C(=O)NCCc3ccccc3)c(=O)c2c1 | 0% | -10% | 7% | ? | /
N#CCCn1cc(C(N)=O)c(-c2ccc3ccccc3c2)n1 | 6% | 27µM* | 15% | -11% | /
CC1CCC2C(=O)N3C(CCC(C)[C@@H]3c3ccc(-c4ccco4)cc3)C(=O)N2C1c1cccc(N2CCCC2=O)c1 (stereo not given in full) | ? | / | ? | 40%[10 µM] | ?
COc1cccc(-c2nc(CS(=O)(=O)CC(=O)N3CCN(c4ccccn4)CC3)c(C)o2)c1 | -3% | -12% | 5% | 5% | 32µM*
CC(=O)c1ccc(NS(=O)(=O)c2cccc3cccnc23)cc1 | / | -10% | / | / | /
CCCN1CCN(C(=O)CCCn2c(C)c3cnn(-c4ccccc4)c(=O)c3c2C)CC1 | 0% | -13% | -5% | 1% | 28µM*
SMILES | VP16 counter | PLK1 PBD inh | Sfp PPTase inh | RORg inh | ALDH1A1 inh
O=C(CCS(=O)(=O)c1ccc(F)cc1)Nc1nnc(-c2ccco2)o1 | / | -14% | / | / | /
COc1ccc(Cn2cc(CN3CC(N4CCN(Cc5ccccc5F)CC4)CS3(=O)=O)nn2)cc1 (stereo not given) | / | -1% | / | / | /
Cc1onc(-c2ccccc2)c1C(=O)N1CCN(S(=O)(=O)c2ccc3c(c2)OCCO3)CC1 | -15% | -2% | 11% | 12% | 3.2µM*
CCOC(=O)N1CCN(C(=S)NC(=O)c2ccc(F)cc2)CC1 | 3.5µM* | -14% | 2% | 2µM* | -3%
O=C(c1csnn1)N1CCC2(CCCN(Cc3cc(C(F)(F)F)cc(C(F)(F)F)c3)C2)CC1 | -6% | / | 16% | 26% | 14%
COc1cccc(OC)c1C(=O)NC1C(=O)N2C1SC(C)(C)C2C(=O)O (stereo not given) | 3% | / | 15% | 8% | -11%
COc1ccc(Cl)cc1NC(=O)c1nc2nc(C)cc(C(F)F)n2n1 | 2% | -4% | -8% | -12% | 10%
